Reference: PubChem BioAssay (EPA / NIEHS)
Activity calls are given as the source filed them. How the source made its calls: active means hit-call score of the fitted dose curve at least 0.9, where 1 is the maximum; inactive means score below 0.9.

assay: APR_HepG2_MitoMembPot_1hr: Apredica 1-hour HepG2 Assay for Mitochondrial Membrane Potential (AID 2282675); conditions: imaging, actives raise or lower the signal
Procedure: APR_HepG2_1hr is a cell-based, multiplexed-readout assay that uses HepG2, a human liver cell line, with measurements taken at 1 hour after chemical dosing in a 384-well plate.APR_HepG2_MitoMembPot_1hr is one of 10 assay component(s) measured or calculated from the APR_HepG2_1hr assay. It is designed to make measurements of dye binding, a form of membrane potential reporter, as detected with fluorescence intensity signals by HCS Fluorescent Imaging technology.Data from the assay component APR_HepG2_MitoMembPot_1hr was analyzed into 1 assay endpoint. This assay endpoint, APR_HepG2_MitoMembPot_1hr, was analyzed with bidirectional fitting relative to DMSO as the negative control and baseline of activity. Using a type of membrane potential reporter, gain or loss-of-signal activity can be used to understand changes in the signaling. Furthermore, this assay endpoint can be referred to as a primary readout, because this assay has produced multiple assay endpoints where this one serves a signaling function. To generalize the intended target to other relatable targets, this assay endpoint is annotated to the cell morphology intended target family, where the subfamily is organelle conformation.
Cells were treated with dimethyl sulfoxide (DMSO) as a solvent control at a final concentration of 0.5% v/v or with compounds in DMSO with a resulting final DMSO concentration of 0.5% v/v. Compound treatment was done at concentrations of 0.39, 0.78, 1.56, 3.12, 6.24, 12.5, 25, 50, 100, and 200 uM in duplicate on each plate. Cells were treated with compounds for 1, 24, or 72 hr. Carbonyl […] m-chloro-phenylhydrazone (CCCP) and taxol were used as positive controls for mitochondrial function and cytoskeletal stability, respectively; DMSO served as the negative control for this experiment. Cells were fixed by the direct addition of 50 uL formaldehyde in Hank's Balanced Salt Solution (HBSS) to a final concentration of 3.7%. After incubation in the fixation medium for 30 min at room temperature (293-298 K), cells were rinsed twice with HBSS and treated with cell permeabilization buffer (16 uL of 0.5% Triton X-100) for 10 min at room temperature (293-298 K) before labeling. For mitochondrial membrane potential and mitochondrial measurements, pre-fixed cells were incubated with 50 uL of MitoTracker Red CMXRos (Invitrogen) at a concentration of 250 nM for 30 min before fixation. In the remaining cases, post-fixed cells were labeled by incubation with a multiplexed mixture of primary antibodies in HBSS for 60 min at room temperature (293-298 K) to detect immunoreactivity of c-Jun (1:500), phospho-histone H3 (1:100), phospho-histone H2A.x (1:200), p53 (1:400), alpha-tubulin (1:200) and Hoechst 33342 (2 ug/mL). Cells were labeled for multiplexed imaging on two separate plates: a) Hoechst 33342, MitoTracker Red, phospho-histone H3, and alpha-tubulin, and b) Hoechst 33342, phospho-histone H2A.x, and c-Jun. A final rinse with HBSS (50 uL) was performed before analysis. The primary and secondary antibodies for the proteins were phospho-histone H3 (rabbit anti-phospho-histone H3 and FITC-donkey anti-rabbit IgG), phospho-histone H2A.x (mouse anti-phospho-histone H2A.x and FITC-donkey anti-mouse IgG), c-Jun (rabbit anti-phospho-c-Jun and Cy3-donkey anti-rabbit IgG), p53 (sheep anti-p53 and Cy5-donkey anti-sheep IgG), alpha-tubulin (mouse anti-alpha-tubulin and Cy5-donkey anti-mouse IgG). These antibodies are available as the CellCiphr HepG2 assay kit (Millipore).Digital images of each well were captured using a Cellomics ArrayScan VTI (Thermo Scientific Cellomics) (0.8 NA objective, 0.63x optical coupler, and XF-93 filter set) at 20x magnification. The images were acquired using the autofocus feature of the ArrayScan instrument, which entails the following steps. First, the camera focuses on channel 1 (Hoechst 33342), where nuclei are identified. Second, a Z offset of 1 um is used for capturing mitochondria (MitoTracker Red). […]

Row | Compound | outcome | AC50
1 | CSC1=N[C@@](C)(c2ccccc2)C(=O)N1Nc1ccccc1 | inactive | 
2 | CCC(=NOC/C=C/Cl)C1=C(O)CC(C2CCOCC2)CC1=O (stereo not given) | inactive | 
3 | CCCCSP(=O)(SCCCC)SCCCC | inactive | 
4 | CCOP(=S)(OCC)Oc1cc(C)nc(C(C)C)n1 | inactive | 
5 | CC[C@H](C)[C@H]1O[C@]2(C=C[C@@H]1C)C[C@@H]1C[C@@H](C/C=C(\C)[C@@H](O[C@H]3C[C@H](OC)[C@@H](O[C@H]4C[C@H](OC)[C@@H](NC)[C@H](C)O4)[C@H](C)O3)[C@@H](C)/C=C/C=C3\CO[C@@H]4[C@H](O)C(C)=C[C@@H](C(=O)O1)[C@]34O)O2 | inactive | 
6 | CSc1nc(NC(C)C)nc(NC(C)C)n1 | inactive | 
7 | CCOP(=S)(OCC)Oc1ccc2c(C)c(Cl)c(=O)oc2c1 | inactive | 
8 | CC(C1CC1)C(O)(Cn1cncn1)c1ccc(Cl)cc1 (stereo not given) | inactive | 
9 | CCCCOC(=O)[C@@H](C)Oc1ccc(Oc2ccc(C#N)cc2F)cc1 | inactive | 
10 | C[Si](Cn1cncn1)(c1ccc(F)cc1)c1ccc(F)cc1 | inactive | 
11 | CCOP(=O)(NC(C)C)Oc1ccc(SC)c(C)c1 (stereo not given) | inactive | 
12 | COP(=O)(OC)C(O)C(Cl)(Cl)Cl (stereo not given) | inactive | 
13 | CNc1cnn(-c2cccc(C(F)(F)F)c2)c(=O)c1Cl | inactive | 
14 | CCOP(=S)(Oc1cnc(C(C)(C)C)nc1)OC(C)C (stereo not given) | inactive | 
15 | CCc1cccc(CC)c1N(COC)C(=O)CCl | inactive | 
16 | CC(Oc1cccc(Cl)c1)C(=O)O (stereo not given) | inactive | 
17 | CCc1cccc(C)c1N(C(=O)CCl)C(C)COC (stereo not given) | inactive | 
18 | CCCOc1nn(C(=O)NS(=O)(=O)c2ccccc2C(=O)OC)c(=O)n1C | inactive | 
19 | CCOP(=S)(OCC)OC(Cl)C(Cl)(Cl)Cl (stereo not given) | inactive | 
20 | CNC(=O)Oc1cccc2c1OC(C)(C)O2 | inactive | 

Row | Compound | outcome | AC50
21 | CCCCN(CC)c1c([N+](=O)[O-])cc(C(F)(F)F)cc1[N+](=O)[O-] | inactive | 
22 | CCNc1nc(Cl)nc(NC(C)(C)C#N)n1 | inactive | 
23 | CNC(=O)ON=C(SC)C(=O)N(C)C | inactive | 
24 | COP(=O)(NC(C)=O)SC (stereo not given) | inactive | 
25 | CCOP(=O)(SC(C)CC)N1CCSC1=O (stereo not given) | inactive | 
26 | O=[N+]([O-])c1cc(C(F)(F)F)c(Cl)c([N+](=O)[O-])c1Nc1ncc(C(F)(F)F)cc1Cl |  | 15 µM (active)
27 | CSc1nnc(C(C)(C)C)c(=O)n1N | inactive | 
28 | CCCSP(=O)(OCC)Oc1ccc(Br)cc1Cl (stereo not given) | inactive | 
29 | CCCSP(=O)(OCC)SCCC | inactive | 
30 | C[N+]1(C)CCCCC1 | inactive | 
31 | Cc1ccn2nc(S(=O)(=O)Nc3c(F)cccc3F)nc2n1 | inactive | 
32 | CCOC(=O)COc1cc(-c2nn(C)c(OC(F)F)c2Cl)c(F)cc1Cl | inactive | 
33 | Nc1c(Cl)cc([N+](=O)[O-])cc1Cl | inactive | 
34 | COc1cccc(C(=O)NN(C(=O)c2cc(C)cc(C)c2)C(C)(C)C)c1C | inactive | 
35 | S=C1NCCN1 | inactive | 
36 | O=c1ccc(=O)[nH][nH]1 | inactive | 
37 | CON=C(C(=O)OC)c1ccccc1CON=C(C)c1cccc(C(F)(F)F)c1 | inactive | 
38 | Cc1cc(C2CC2)nc(Nc2ccccc2)n1 |  | 29.2 µM (active)
39 | CCC(CC)Nc1c([N+](=O)[O-])cc(C)c(C)c1[N+](=O)[O-] | inactive | 
40 | CC(=NC#N)N(C)Cc1ccc(Cl)nc1 | inactive | 
